Assay outcomes (PubChem BioAssay)
DT40 TDP1 no CPT: qHTS for Inhibitors of human tyrosyl-DNA phosphodiesterase 1 (TDP1): qHTS in cells in absence of CPT | AID 686978, 2013 | DT40 Tdp1-/- hTDP1 cells, no CPT, ATP luminescence, 48 h | Potency, µM (titrated, usually from 46.2 µM), inactives show at the top dose activity change, negative = growth inhibition, usual class: inhibitors | 420,000 tested, 15% active; further: potency means the concentration at half of the fitted maximal effect; on the % scale 0 is the no-effect control and ±100 the full control effect; nearly all actives have a fitted effect of over 55% in size
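Stably hTDP1-transfected Tdp1-null chicken DT40 cells were treated with library compounds minus camptothecin and grown for at least 48 hr at 37 °C, after which cellular ATP was quantified by luminescence.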
ClpP mod: qHTS Assay for Activators of ClpP; Potency, µM (series often up to 57.5 µM), without a hit: at the highest dose activity change, negative = active; ATP-dependent Clp protease proteolytic subunit (Bacillus subtilis (strain 168)), P80244; purified B. subtilis ClpP, FRET peptide cleavage, 20 min; 340,000 tested, 1.9% active; active means well fitted falling curve with a large enough effect; inconclusive means small, poorly fitted or top-dose-only effect; inactive means no such curve, though single readings can be large or run the other way; further: potency means the concentration at half of the fitted maximal effect; the source files actives as falling curves though it sought activators and does not explain the sign; nearly all actives have a fitted effect of over 65% in size
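FRET quenching reversal measured ClpP activation: 10 microg/mL B. subtilis ClpP at pH 8 with the FRET-FV decapeptide, read at 430 nm after 320 nm excitation. The 20-min minus 0-min signal was scaled between DMSO/no-enzyme wells and ADEP (5.8 microM final).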
IL1B secr inh: qHTS for Inhibitors of Inflammasome Signaling: IL-1-beta AlphaLISA Primary Screen; THP-1 LPS/ATP IL-1B secretion, AlphaLISA, 16 h; active compounds read low; activity change, % at 57.5 µM; 360,000 tested, 4.7% active; AID 743279, 2014; in the data active means activity change below about -50%; inconclusive means mostly about -30% to -49%; further: on the % scale 0 is the no-effect control and ±100 the full control effect
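Secreted IL-1B measured by AlphaLISA bead assay after 16 h compound exposure of THP-1 cells; compounds (final up to 57.5 uM) added 1 h before LPS (250 ng/mL) and ATP (1.25 mM) stimulation; lower signal means less secretion.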
D3 ag: qHTS of D3 Dopamine Receptor Agonist: qHTS. D3R DiscoveRx beta-arrestin cells, luminescence, 90 min. 410,000 tested, 0.58% active. AID 652048, 2013. D(3) dopamine receptor (Homo sapiens), P35462. max activation, %; in the data active means max activation above about 30%; further: 0% is about no effect
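Cells at 1500/well, incubated overnight, then treated with pinned compounds (dopamine as control) for 90 min at 37 degrees C. DiscoveRx reagent added for 30 - 60 minutes at room temperature; luminescence read.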
TDP1 cell CPT: qHTS for Inhibitors of human tyrosyl-DNA phosphodiesterase 1 (TDP1): qHTS in cells in presence of CPT; 420,000 tested, 12% active; Potency, µM (titrated, usually from 46.2 µM), inactives show at the top dose activity change, negative = growth inhibition, usual class: inhibitors; AID 686979, 2013; chicken DT40 Tdp1-/-;hTDP1 cells + 20 nM CPT, ATP luminescence, 48 h; further: potency means the concentration at half of the fitted maximal effect; on the % scale 0 is the no-effect control and ±100 the full control effect; nearly all actives have a fitted effect of over 55% in size
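Chicken DT40 Tdp1-/- cells complemented with human TDP1, 400 cells/well, exposed to compounds plus 20 nM camptothecin for at least 48 h at 37 C; viability read as ATP content by CellTiter-Glo luminescence.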
D3 antag: qHTS of D3 Dopamine Receptor Antagonist: qHTS; D(3) dopamine receptor (Homo sapiens), P35462; D3R cells, DiscoveRx beta-arrestin luminescence, antagonist mode; active compounds read low; max response, negative = inhibition, %; 360,000 tested, 2.5% active; in the data active means max response below about -50%; inconclusive means no clear call, values can overlap the other calls; further: on the % scale 0 is the no-effect control and ±100 the full control effect
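Cells expressing the human receptor were seeded at 1500 cells/well, incubated overnight at 37 degrees C in 5% CO2, then exposed to library compounds with dopamine controls for 90 minutes at 37 degrees C before luminescent detection.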
Starred values were filed as active, the others as inactive; ? = inconclusive; . = no result given; ! = not active in a repeat. The list is not random: actives were taken first. Their share in the collection is about 21%. Unless noted, the call rests on the fitted dose curve; in most records, active means well fitted inhibition curve with a large enough effect; inconclusive means small, poorly fitted or top-dose-only effect; inactive means flat fitted curve, though single readings scatter.

SMILES | DT40 TDP1 no CPT | ClpP mod | IL1B secr inh | D3 ag | TDP1 cell CPT | D3 antag
CC(C)c1cccc(O)c(=O)c1 | 22µM* | -3% | 0 | -12 | 6.5µM*! | ?
C=CCN1C(=O)C2(C(C(=O)OC)=C(N)Oc3c2c(=O)oc2ccccc32)c2ccccc21 (stereo unspecified) | ? | -4% | . | . | ? | .
Cc1ccc(-c2nn3c(=O)cc(CN4CCN(C(=O)COc5ccc(C)c(C)c5)CC4)nc3s2)cc1 | ? | -1% | . | 6 | ? | .
COC(=O)C1=C(c2ccc(OC)c(OC)c2)C[C@@H]2CC[C@H]1N2C(=O)N1CCC(C)CC1 | 10µM* | 3% | 9 | -14 | 21µM* | ?
COc1cccc2c1N=C1CCCC3CN(C(C)=O)CCC123 (stereo unspecified) | -10% | . | -1 | 8 | -7% | 24
O=C(Nc1ccc(Cl)cc1C(=O)c1ccccc1)c1ccco1 | 1% | -3% | -30 | -4 | 1% | -22
CCN(CC(=O)Nc1ccc(C#N)c(Cl)c1)CC(=O)NC(C)(C)C | 23µM* | -5% | -14 | 6 | ? | 4
COc1ccc([C@@H]2COc3c(ccc4c3C=CC(C)(C)O4)C2)c(OC)c1 | 6% | -7% | -10 | 33* | 2% | 0
Cc1ccc2c(c1)C=CC(C#N)N2C(=O)Oc1ccccc1 (stereo unspecified) | 16µM* | -11% | ? | -11 | 18µM* | -21
CN1C(=O)CC(=O)N(c2ccccc2)c2cc(Cl)ccc21 | -12% | . | . | 2 | -18% | .
NCCc1c[nH]c2ccc(OCc3ccccc3)cc12 | -29% | . | . | 3 | 18% | 10
COc1ccccc1OC(C)C(=O)N1CCC(Cc2ccccc2)CC1 (stereo unspecified) | ? | . | -72* | -4 | 16µM* | -21
CC(C)OC(=O)C1C(=O)NC2(C)CC1c1ccccc1O2 (stereo unspecified) | -14% | -2% | ? | 4 | -9% | 3
COc1ccc(N2C(=O)NC(=O)/C(=C\c3ccc([N+](=O)[O-])s3)C2=O)cc1 | ? | . | ? | 1 | 13µM* | -2
COc1ccc(C(=O)NCCn2cc(SC(C)c3ccccc3)c3ccccc32)cc1OC (stereo unspecified) | 12µM* | -3% | . | 2 | 16µM* | .
CCCCn1c(-c2nonc2NC(=O)c2ccccc2Cl)nc2ccccc21 | 23µM* | ? | 19 | 1 | 10µM* | 18
OC(c1ccccc1)(c1ccc(Cl)cc1)C1CN2CCC1CC2 (stereo unspecified) | 18µM* | -2% | -70* | -31 | 16µM* | -29
COc1ccc(C2/C=C\CN(C(=O)Oc3ccccc3)CC(=O)N2Cc2ccc(F)cc2)cc1 (stereo unspecified) | ? | -1% | 40 | 15 | 21µM* | -21
CN1CC(C(=O)c2ccc(F)cc2)C(c2c(F)cccc2Cl)C1 (stereo unspecified) | -10% | 1% | -22 | -4 | -22% | 1
CCCCn1c(O)c(C(C)=NCc2cc(OC)cc(OC)c2)c(=O)[nH]c1=O | ? | 0% | 0 | 4 | ? | 0
CCCCC[C@@H]1CCCCC[C@H](O)C[C@@H](O)[C@@H](O)/C=C/C(=O)O1 | ? | -3% | ? | -4 | ? | 0
Cc1cccc(C(O)c2ncc(-c3ccccc3Cl)[nH]2)c1C (stereo unspecified) | ? | -1% | -9 | 2 | ? | 7
COC(=O)C1=C(c2cc3ccccc3s2)C[C@@H]2CC[C@H]1N2C(=O)NCCS(C)=O (stereo partly specified) | -25% | 1% | 9 | 1 | -1% | 10
CC[C@H]1CN2CCC1C[C@H]2[C@H](O)c1ccnc2ccc(OC)cc12 (stereo partly specified) | ? | 4% | 0 | -16 | -30% | -17
C=CCN1CC[C@]23c4c5ccc(O)c4O[C@H]2[C@@H](O)C=C[C@H]3[C@H]1C5 | ? | . | . | -9 | 7% | .
SMILES | DT40 TDP1 no CPT | ClpP mod | IL1B secr inh | D3 ag | TDP1 cell CPT | D3 antag
O=C(CCl)NN=C(c1ccccc1)c1ccccc1 | 5.2µM* | . | -77* | -9 | 5.8µM* | -19
COc1ccc(/C=C2/C(=O)NC(=S)N(C3CC3)C2=O)cc1CN1C(=O)c2ccccc2C1=O | 23µM* | ? | 18 | -16 | 16µM* | ?
COc1ccc2c(c1)CC[C@@H]1[C@@H]2CC[C@]2(C)[C@@H](NCCCCCCN3C(=O)C=CC3=O)CC[C@@H]12 | 22µM* | . | . | . | ? | .
Fc1ccc2c(c1)nnn2C1CCN(Cc2nnnn2C2CCCCC2)CC1 | -20% | -5% | -9 | -4 | -4% | -58*
Nc1ccccc1C(=O)OCC(=O)Nc1ccc(Br)cc1F | -7% | 28µM* | 3 | -11 | -2% | 17
C[C@H]1COC(=O)[C@@H](Cc2ccc(F)cc2)CC/C=C/C[C@@H](CC(=O)N(CCO)Cc2ccccc2)C(=O)N1 | 23µM* | -2% | 4 | 2 | 13µM* | 30
O=C(c1ccco1)N1CCN(C(=O)c2ccc(COc3ccc(Cl)cc3Cl)o2)CC1 | ? | -3% | -2 | 2 | 26µM* | 12
COc1ccccc1N1C(=O)NC(=O)/C(=C/c2ccc3c4c(cccc24)CC3)C1=O | ? | -21% | ? | -2 | ? | 7
C[C@]12CC[C@H](O)C[C@H]1CC[C@@H]1[C@@H]2CC[C@]2(C)C(=O)CC[C@@H]12 | ? | 0% | 5 | 9 | -15% | 16
CCCCOP(=O)(OCCCC)C(O)c1ccc(F)cc1 (stereo unspecified) | ? | -2% | 1 | 2 | -7% | 12
COc1cccc(-c2nn(CCC#N)cc2C(=O)Nc2ccccc2Cl)c1 | ? | 1% | 31 | 12 | ? | 5
O=C(/C=C/c1ccc(Cl)cc1)N[C@@]12CCC(=O)[C@@H]3Oc4c(O)ccc5c4[C@@]31CCN(CC1CC1)C2C5 | 10µM* | . | . | . | 13µM* | .
CCOP(=O)(OCC)c1nc(-c2cccc3ccccc23)oc1N1CCCCC1 | ? | 4% | ? | -14 | 21µM* | 6
O=c1ccc2cc(OC3OC(CO)C(O)C(O)C3O)c(O)cc2o1 (stereo unspecified) | -2% | . | . | . | ? | .
C#CCN1C(=O)S/C(=C\c2ccc(N3CCOCC3)cc2C)C1=O | 7.3µM* | . | 0 | 5 | ? | 4
FC(F)(F)c1cccc(NC2=NCCS2)c1 | ? | 1% | 18 | 4 | -20% | 22
COC(=O)c1ccc(N=C(c2ccccc2)c2c(O)n(C)c(=O)n(C)c2=O)cc1 | 23µM* | -3% | -7 | 4 | ? | 10
